This is an account of results in PubChem BioAssay (NCATS).

Results filed as inconclusive are left out. A number with no mark means an inactive call. Calls of active or inactive are those of the source. Unless noted, the call rests on the fitted dose curve.

The nature of assay [1]: qHTS for Inhibitors of the Functional Ribonucleoprotein Complex (vRNP) of Lassa (LASV) Arenavirus: LASV Primary Screen - GLuc reporter signal (AID 1347082; calls by dose curve; tested in HEK293 reporter line; further: nearly all actives have a fitted effect of over 60% in size; on activity change, negative = inhibition: series mostly up to about 57 µM).
Assay [2] can be described thus: qHTS for Inhibitors of the Functional Ribonucleoprotein Complex (vRNP) of Lassa (LASV) Arenavirus: Viability assay - alamar blue signal for LASV Primary Screen (AID 1347083; calls by dose curve; tested in HEK293 reporter line; further: nearly all actives have a fitted effect of over 80% in size; on activity change, negative = reduced viability: series mostly up to about 57 µM). (In general: qHTS replaces the single test concentration by a dilution series.)
Assay [3] in a line: qHTS for Inhibitors of the Functional Ribonucleoprotein Complex (vRNP) of Lymphocytic Choriomeningitis Arenaviruses (LCMV): Viability assay - alamar blue signal for LCMV Primary Screen (AID 1347085; calls by dose curve; tested in HEK293 reporter line; further: nearly all actives have a fitted effect of over 80% in size; on activity change, negative = lower viability: series mostly up to about 57 µM).
The target in assay [4] is Nucleoprotein (Lymphocytic choriomeningitis virus (strain Armstrong)) (UniProt P09992). As to the kind of experiment: qHTS for Inhibitors of the Functional Ribonucleoprotein Complex (vRNP) of Lymphocytic Choriomeningitis Arenaviruses (LCMV): LCMV Primary Screen - GLuc reporter signal (AID 1347086). Further: nearly all actives have a fitted effect of over 70% in size. On activity change, negative = inhibition: series mostly up to about 57 µM.
Nucleoprotein (Lymphocytic choriomeningitis virus (strain Armstrong)), sequence (P09992 whole entry, looked up): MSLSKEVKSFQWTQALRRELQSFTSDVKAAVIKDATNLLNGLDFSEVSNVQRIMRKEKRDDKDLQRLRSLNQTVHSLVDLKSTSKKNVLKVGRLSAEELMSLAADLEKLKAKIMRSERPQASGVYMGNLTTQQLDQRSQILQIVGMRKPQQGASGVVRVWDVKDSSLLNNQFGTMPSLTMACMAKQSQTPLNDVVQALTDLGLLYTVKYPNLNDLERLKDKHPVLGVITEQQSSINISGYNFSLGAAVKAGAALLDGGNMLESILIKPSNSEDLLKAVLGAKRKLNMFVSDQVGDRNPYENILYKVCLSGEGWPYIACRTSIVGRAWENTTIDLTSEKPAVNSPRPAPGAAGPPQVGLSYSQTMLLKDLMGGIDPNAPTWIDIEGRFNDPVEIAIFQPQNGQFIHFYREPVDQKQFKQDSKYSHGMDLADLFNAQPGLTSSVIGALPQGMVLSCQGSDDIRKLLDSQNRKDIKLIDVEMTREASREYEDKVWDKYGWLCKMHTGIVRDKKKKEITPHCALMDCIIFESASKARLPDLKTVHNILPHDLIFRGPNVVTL
On the % scale 0 is the no-effect control and ±100 the full control effect; potency means the concentration at half of the fitted maximal effect.

As to `CCCCCC1CCCC(=O)O1` (stereo not given), the Potency entry in assay [1], in assay [2], in assay [3] and in assay [4] was “inactive” each time.
As to `C[C@@H]1O[C@@H](O[C@H]2[C@H](O)[C@@H](O)[C@H](Oc3c(-c4ccc(O)cc4)oc4cc(O)cc(O)c4c3=O)O[C@@H]2CO)[C@H](O)[C@H](O)[C@H]1O`, the Potency result in assay [1], in assay [2], in assay [3] and in assay [4] was “inactive” each time.
Turning to `CC1(C)[C@H](O[C@H]2O[C@H](C(=O)O)[C@@H](O)[C@H](O)[C@H]2O[C@@H]2O[C@H](C(=O)O)[C@@H](O)[C@H](O)[C@H]2O)CC[C@@]2(C)[C@H]1CC[C@]1(C)[C@H]2C(=O)C=C2[C@H]3C[C@@](C)(C(=O)O)CC[C@]3(C)CC[C@]21C`, the Potency result in assay [1], in assay [2], in assay [3] and in assay [4] was “inactive” each time.
Consider `COC(/C=C(\C)CCC=C(C)C)OC`, for which the Potency result in assay [1], in assay [2], in assay [3] and in assay [4] was “inactive” throughout.
As to `CCCCCCCCCCCCCCCC(=O)NCCc1c[nH]c2ccccc12`, the Potency entry in assay [1], in assay [2], in assay [3] and in assay [4] was “inactive” in each case.
On to `CCCCCCCCCO`, for which the Potency entry in assay [1], in assay [2], in assay [3] and in assay [4] was “inactive” in each case.
On to `O=C[C@H](O)[C@@H](O)[C@H](O[C@H]1O[C@H](CO)[C@@H](O[C@H]2O[C@H](CO)[C@@H](O)[C@H](O)[C@H]2O)[C@H](O)[C@H]1O)[C@H](O)CO`, for which the Potency result in assay [1], in assay [2], in assay [3] and in assay [4] was “inactive” in each case.
Consider `CSCC[C@@H](N)C(=O)O`, for which the Potency result in assay [1], in assay [2], in assay [3] and in assay [4] was “inactive” in each case.
In the case of `C=C[C@@]1(C)CCC(/C(C)=C/C=C/C(C)(C)O)C[C@@H]1C(=C)C` (stereo not given in full), the Potency entry in assay [1], in assay [2], in assay [3] and in assay [4] was “inactive” each time.
For `CC/C=C/CCO`, the Potency entry in assay [1], in assay [2], in assay [3] and in assay [4] was “inactive” throughout.
With `COC(=O)N1c2ccccc2C23[C@@H]4CN5CCC[C@]6(CCC12C(O)(C6)C4=O)[C@H]53`, the Potency entry in assay [1], in assay [2], in assay [3] and in assay [4] was “inactive” in each case.
Consider `Cc1csc(NC(=O)c2sc3nc4c(c(C(F)(F)F)c3c2N)CCC4)n1`, for which the Potency result in assay [1], in assay [2], in assay [3] and in assay [4] was “inactive” each time.
`COc1cc2c(cc1OC)OC(C)(C)C=C2`: the Potency entry in assay [1], in assay [2], in assay [3] and in assay [4] was “inactive” throughout.
For `C/C1=C\[C@@H](O)C(C(C)C)C(OC(=O)c2ccc(O)cc2)C/C(C)=C/CC1` (stereo not given in full), the Potency entry in assay [1], in assay [2], in assay [3] and in assay [4] was “inactive” throughout.
With `COc1cc(C)c(C(=O)Oc2cc(C)c(C(=O)O)c(O)c2C)c(O)c1C(=O)O`, the Potency result in assay [1], in assay [2], in assay [3] and in assay [4] was “inactive” in each case.
In the case of `COc1ccc([C@@H]2[C@@H](O)[C@H](O)[C@@H](C)N2C)cc1OC`, the Potency entry in assay [1], in assay [2], in assay [3] and in assay [4] was “inactive” in each case.
Regarding `CC(C)(O)CC[C@H](OC(=O)c1ccccc1)[C@](C)(O)[C@H]1CC[C@@]2(O)C3=CC(=O)[C@@H]4C[C@@H](O)[C@H](O)C[C@]4(C)C3CC[C@]12C` (stereo not given in full), the Potency result in assay [1], in assay [2], in assay [3] and in assay [4] was “inactive” each time.
Turning to `O=C1c2c(O)cc(O)cc2O[C@@]12c1c(cc(O)c3c1O[C@H](c1ccc(O)cc1)[C@@H](O)C3)O[C@@H]2c1ccc(O)cc1`, the Potency entry in assay [1], in assay [2], in assay [3] and in assay [4] was “inactive” in each case.
Take `C=C1C2C[C@H](O)C(C)(C)[C@@]2(O)[C@H](O)C[C@]23C[C@@](C)(O)[C@H](CC[C@H]12)[C@H]3OC(C)=O` (stereo not given in full): the Potency result in assay [1], in assay [2], in assay [3] and in assay [4] was “inactive” each time.
Turning to `O=C(O)Cc1ccc(O)cc1`, the Potency result in assay [1], in assay [2], in assay [3] and in assay [4] was “inactive” in each case.
As to `CC(=O)OC1C(OC(C)=O)C2C(C)CC3OC(=O)C(C)C3CC2(C)C1OC(C)=O` (stereo not given), the Potency result in assay [1], in assay [2], in assay [3] and in assay [4] was “inactive” each time.
On to `CC[C@H](C)C(=O)N[C@H]1CCCN1C(=O)/C=C/c1ccccc1`, for which the Potency entry in assay [1], in assay [2], in assay [3] and in assay [4] was “inactive” in each case.
With `CCCCC[C@H](O)/C=C/[C@H]1OC(=O)C[C@H](O)[C@@H]1C/C=C\CCCC(=O)O`, the activity change, negative = inhibition in assay [1] is 4.7% [at 5.82 µM]; in assay [4], 3.12% [at 5.82 µM]. In addition, the activity change, negative = reduced viability in assay [2] was 8.43% [at 5.82 µM]. Moreover, the activity change, negative = lower viability in assay [3] was 3.55% [at 5.82 µM].
`O=C(Nc1cccc(C(F)(F)F)c1)Nc1cc(S(=O)(=O)NC2CC2)ccc1-c1ccsc1`: the Potency entry in assay [1], in assay [2], in assay [3] and in assay [4] was “inactive” each time.
For `COc1c2c(cc(O)c1C(C)=O)OC(C)(C)C=C2`, the Potency entry in assay [1], in assay [2], in assay [3] and in assay [4] was “inactive” in each case.
`COC(=O)C1=CO[C@@H](O[C@@H]2O[C@H](CO)[C@@H](O)[C@H](O)[C@H]2O)C2C1CC(O)O[C@H]2C` (stereo not given in full): the Potency entry in assay [1], in assay [2], in assay [3] and in assay [4] was “inactive” throughout.
On to `CCCCCCCCCCCCCCCCC`, for which the Potency entry in assay [1], in assay [2], in assay [3] and in assay [4] was “inactive” throughout.
In the case of `Cn1c2ccccc2c2c3c(c4c5ccccc5n(CCC#N)c4c21)CNC3=O`, the Potency is 8.63 µM (active) in assay [1], 485 nM (active) in assay [2], 3.85 µM (active) in assay [3] and 6.11 µM (active) in assay [4].
For `Cc1cc(-c2nnc3n2CCCCC3)c(C)n1-c1ccccc1`, in that order: “inactive”, “inactive”, “inactive” and “inactive”.
Turning to `COc1cc(C2OCC3C(c4ccc(OC5OC(CO)C(O)C(O)C5O)c(OC)c4)OCC23)ccc1O` (stereo not given), the Potency entry in assay [1], in assay [2], in assay [3] and in assay [4] was “inactive” each time.
